Assay results published in PubChem BioAssay (NCATS).
Records with an inconclusive call do not appear. Calls of active or inactive are those of the source. The call rests on the fitted dose curve; in most records, active means well fitted inhibition curve with a large enough effect; inconclusive means small, poorly fitted or top-dose-only effect; inactive means flat fitted curve, though single readings scatter.

Columns and labels:
Experiment in all cases: qHTS profiling for inhibitors of Plasmodium falciparum proliferation (AID 504749); further: nearly all actives have a fitted effect of over 60% in size
Conditions in all cases: P. falciparum in erythrocytes, SYBR Green DNA, 72 h; series mostly up to 28.7 µM
CP269 = system: CP269
Procedure, shortened: (§1)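 Three-day growth assay of blood-stage parasites in erythrocytes (0.3% parasitemia, 2.5% hematocrit) at 37 C, 5% CO2, quantified by SYBR Green DNA staining after overnight detergent lysis.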

CP286 = system: CP286
Procedure, shortened: as §1

CP291 = system: CP291
Procedure, shortened: as §1

CP297 = system: CP297
Procedure, shortened: as §1

CP305 = system: CP305
Procedure, shortened: as §1

CP315 = system: CP315
Procedure, shortened: as §1

CP325 = system: CP325
Procedure, shortened: as §1

CP329 = system: CP329
Procedure, shortened: as §1

CP335 = system: CP335
Procedure, shortened: as §1

DFO2036 = system: DFO2036
Procedure, shortened: as §1

DIV14 = system: DIV14
Procedure, shortened: as §1

DIV17 = system: DIV17
Procedure, shortened: as §1

DIV30 = system: DIV30
Procedure, shortened: as §1

Dd2 = system: Dd2
Procedure, shortened: as §1

ECU = system: ECU
Procedure, shortened: as §1

FAB9 = system: FAB9
Procedure, shortened: as §1

GB4 = system: GB4
Procedure, shortened: as §1

HB3 = system: HB3
Procedure, shortened: as §1

ICS = system: ICS
Procedure, shortened: as §1

JCK = system: JCK
Procedure, shortened: as §1

Measured: Potency
Potency means the concentration at half of the fitted maximal effect.

c1ccc2nc(N3CCNCC3)ccc2c1
inactive: all assays above

CCN(Cc1ccc(Cl)nc1)/C(=C/[N+](=O)[O-])NC
inactive: all assays above

Cc1ccc(N=CN(C)C=Nc2ccc(C)cc2C)c(C)c1
inactive: all assays above

O=C(O)c1nn(Cc2ccc(Cl)cc2Cl)c2ccccc12
inactive: all assays above

C[C@H]1C(=O)O[C@@H]2CCN3CC=C(COC(=O)[C@](C)(O)[C@]1(C)O)[C@H]23
inactive: all assays above

COP(=O)(OC)OC=C(Cl)Cl
not listed: ICS
inactive: all other assays above

CCCCCCCCCCCC[N+](C)(C)CCOc1ccccc1
active: CP269 10.7 µM | CP286 2.51 µM | CP291 8.49 µM | CP297 13.5 µM | CP305 8.49 µM | CP315 15.1 µM | CP325 9.53 µM | CP329 13.5 µM | CP335 6.01 µM | DFO2036 5.01 µM | DIV14 5.36 µM | DIV17 8.49 µM | DIV30 13.5 µM | Dd2 3.55 µM | ECU 5.01 µM | FAB9 7.94 µM | GB4 5.36 µM | HB3 6.31 µM | ICS 2.24 µM | JCK 12.6 µM

C[N+](C)(C)CCOC(=O)C(O)(c1ccccc1)c1ccccc1
inactive: all assays above

C#C[C@]1(O)CC[C@H]2[C@@H]3CCC4=CC(=O)CCC4=C3C=C[C@@]21CC
active: DIV14 4.26 µM | DIV17 5.36 µM | ECU 11.2 µM | HB3 10 µM | ICS 8.91 µM
inactive: CP315 | JCK

CN1CCc2cc(Cl)c(O)cc2[C@H]2c3ccccc3CC[C@@H]21
inactive: CP315 | CP325 | FAB9 | JCK
active: CP286 11.2 µM | CP335 8.49 µM | Dd2 10 µM

Oc1c(Br)cc(Br)cc1Br
not listed: CP297
inactive: all other assays above

C[N+]1(CCC(C(N)=O)(c2ccccc2)c2ccccc2)CCCCC1
not listed: CP325
inactive: all other assays above

c1cc2c(c(N3CCNCC3)c1)OCCO2
not listed: CP297 | DIV17
inactive: all other assays above

CC(C)(O)C(Cl)(Cl)Cl
active: CP269 4.26 µM | CP286 5.62 µM | CP291 15.1 µM | CP305 6.01 µM | CP325 12 µM | CP335 2.39 µM | DFO2036 3.55 µM | DIV14 1.51 µM | DIV17 1.51 µM | DIV30 5.36 µM | Dd2 2.51 µM | ECU 3.98 µM | FAB9 7.94 µM | GB4 2.69 µM | HB3 2 µM | ICS 0.891 µM | JCK 11.2 µM

CN1C[C@@H](NS(=O)(=O)N(C)C)C[C@@H]2c3cccc4c3c(cn4C)C[C@H]21
not listed: CP269 | CP286 | CP297 | CP329 | CP335 | DIV30 | Dd2 | ICS
inactive: all other assays above

CNC(=O)NC(O)C(Cl)(Cl)Cl (stereo not given)
not listed: DIV14
inactive: all other assays above

N#Cc1nn(-c2c(Cl)cc(C(F)(F)F)cc2Cl)c(N)c1S(=O)C(F)(F)F (stereo not given)
active: CP269 15.1 µM | CP286 5.01 µM | CP291 6.75 µM | CP297 10.7 µM | CP305 7.57 µM | CP329 7.57 µM | CP335 13.5 µM | DIV14 4.78 µM | DIV17 7.57 µM | DIV30 9.53 µM | GB4 7.57 µM | ICS 5.62 µM

Oc1ccc2[nH]cc(CCCCN3CC=C(c4ccccc4)CC3)c2c1
inactive: FAB9 | JCK
active: CP297 15.1 µM | CP315 16.9 µM | DFO2036 10 µM | DIV14 13.5 µM | DIV17 13.5 µM | Dd2 11.2 µM | GB4 9.53 µM | ICS 8.91 µM

CN1C(=O)[C@@H](NC(=O)c2cc3ccccc3[nH]2)N=C(c2ccccc2)c2ccccc21
inactive: FAB9 | JCK
active: DIV14 12 µM | DIV17 10.7 µM | Dd2 11.2 µM | ECU 10 µM | GB4 15.1 µM | ICS 8.91 µM

CNC(=O)Oc1cccc2ccccc12
not listed: CP297 | CP315 | DIV14 | GB4 | ICS
inactive: all other assays above

OC(O)C(Cl)(Cl)Cl
not listed: CP297
inactive: all other assays above

Clc1ccc(CO/N=C(\Cn2ccnc2)c2ccc(Cl)cc2Cl)c(Cl)c1
active: CP269 13.5 µM | CP286 5.62 µM | CP291 12 µM | CP297 4.78 µM | CP305 13.5 µM | CP325 13.5 µM | CP335 6.01 µM | DFO2036 3.98 µM | DIV14 1.51 µM | DIV17 1.9 µM | DIV30 3.38 µM | Dd2 4.47 µM | ECU 2.24 µM | GB4 1.69 µM | HB3 7.94 µM | ICS 1.12 µM

CC[C@]1(O)CC[C@H]2[C@@H]3CCC4=CCCC[C@@H]4[C@H]3CC[C@@]21C
not listed: CP305 | DFO2036 | DIV14 | DIV17 | DIV30 | ICS
inactive: all other assays above

O=C(NC(=O)c1c(F)cccc1F)Nc1cc(Cl)c(OC(F)(F)C(F)C(F)(F)F)cc1Cl (stereo not given)
not listed: CP286 | CP335 | DFO2036 | Dd2 | ECU | HB3 | ICS
inactive: all other assays above

COc1ccc(CN2CCNCC2)c(OC)c1OC
active: CP291 5.1 µM
inactive: CP286 | CP335 | DFO2036 | Dd2 | ECU | FAB9 | HB3 | ICS | JCK

COCC(=O)N(c1c(C)cccc1C)C(C)C(=O)OC (stereo not given)
not listed: DFO2036 | ECU
inactive: all other assays above

C[C@]12Cc3nonc3C[C@@H]1CC[C@@H]1[C@@H]2CC[C@@]2(C)[C@H]1CC[C@]2(C)O
not listed: CP335 | ICS
inactive: all other assays above
